Assay results taken from the supplement of paper PMC8253809.

Experiments:
Experiment in all cases: growth inhibition (% activity, log2 RLU normalised to DMSO / staurosporine); higher = more growth inhibition
Details in all cases: 33 µM
[1] = test system: DIPGX29 (H3.3 K27M diffuse intrinsic pontine glioma line)
How it was run: (§1)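 Approved drugs were tested in triplicate at a single final concentration of about 33 μM for 7 days at 37 °C, 5% CO2, on pHGG cell lines and H9-derived neural stem cells. Readout was CellTiter-Glo luminescence, log2-transformed and scaled per plate to % activity between solvent and positive control wells. The median over replicates gives the growth-inhibition value.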

[2] = test system: DIPGX37 (H3.3 K27M diffuse intrinsic pontine glioma line)
How it was run: as §1

[3] = test system: DIPGX7 (H3.3 K27M diffuse intrinsic pontine glioma line)
How it was run: as §1

[4] = test system: DIPGX9 (diffuse intrinsic pontine glioma line)
How it was run: as §1

[5] = test system: HGGX39 (paediatric high-grade glioma line)
How it was run: as §1

[6] = test system: HGGX6 (H3.3 G34R paediatric high-grade glioma line)
How it was run: as §1

[7] = test system: HNSC
How it was run: as §1

[8] = test system: SUDIPGIV (diffuse intrinsic pontine glioma line)
How it was run: as §1

[9] = test system: SUDIPGVI (diffuse intrinsic pontine glioma line)
How it was run: as §1

[10] = test system: SUDIPGXIII (diffuse intrinsic pontine glioma line)
How it was run: as §1

CNC(=O)Oc1ccc2c(c1)[C@]1(C)CCN(C)[C@@H]1N2C
growth inhibition [1]: -0.0328% | growth inhibition [2]: 2.09% | growth inhibition [3]: -0.713% | growth inhibition [4]: -0.267% | growth inhibition [5]: -1.19% | growth inhibition [6]: 1.68% | growth inhibition [7]: -0.354% | growth inhibition [8]: -0.781% | growth inhibition [9]: 2.19% | growth inhibition [10]: 1.12%

Cc1cccc(C)c1NC1=NCCCS1
growth inhibition [1]: -3.36% | growth inhibition [2]: -1.28% | growth inhibition [3]: -0.135% | growth inhibition [4]: -0.817% | growth inhibition [5]: -0.494% | growth inhibition [6]: 0.819% | growth inhibition [7]: -4.34% | growth inhibition [8]: 2.42% | growth inhibition [9]: -4.55% | growth inhibition [10]: 0.0734%

CC(=O)Nc1cc([As](=O)(O)O)ccc1O
growth inhibition [1]: -0.747% | growth inhibition [2]: 1.33% | growth inhibition [3]: -1.33% | growth inhibition [4]: -0.567% | growth inhibition [5]: 0.328% | growth inhibition [6]: 0.00658% | growth inhibition [7]: -0.382% | growth inhibition [8]: -1.04% | growth inhibition [9]: 0.903% | growth inhibition [10]: 1.03%

NCC(O)c1ccc(O)cc1 (stereo not given)
growth inhibition [1]: -0.0577% | growth inhibition [2]: 1.17% | growth inhibition [3]: 0.265% | growth inhibition [4]: -0.182% | growth inhibition [5]: 2.12% | growth inhibition [6]: -2.95% | growth inhibition [7]: 22.2% | growth inhibition [8]: 1.19% | growth inhibition [9]: -3.26% | growth inhibition [10]: -3%

C[N+](C)(C)CCCCCCCCCC[N+](C)(C)C
growth inhibition [1]: 0.486% | growth inhibition [2]: -0.577% | growth inhibition [3]: 1.7% | growth inhibition [4]: 1.41% | growth inhibition [5]: 3.26% | growth inhibition [6]: 2.4% | growth inhibition [7]: 1.52% | growth inhibition [8]: 0.278% | growth inhibition [9]: 4.87% | growth inhibition [10]: -1.36%

c1ccc2c(c1)sc1ccccc12
growth inhibition [1]: -2.47% | growth inhibition [2]: -0.0217% | growth inhibition [3]: -2.61% | growth inhibition [4]: -1.01% | growth inhibition [5]: -2.68% | growth inhibition [6]: -1.23% | growth inhibition [7]: -4.08% | growth inhibition [8]: -1.98% | growth inhibition [9]: -1.87% | growth inhibition [10]: 1.54%

NCC(CC(=O)O)c1ccc(Cl)cc1 (stereo not given)
growth inhibition [1]: 1.57% | growth inhibition [2]: -2.95% | growth inhibition [3]: 2.49% | growth inhibition [4]: 1.01% | growth inhibition [5]: 0.323% | growth inhibition [6]: -0.203% | growth inhibition [7]: 33.3% | growth inhibition [8]: 2.9% | growth inhibition [9]: -4.01% | growth inhibition [10]: 0.136%

C=C1C[C@@H]2[C@H](CC[C@]3(C)C(=O)CC[C@@H]23)[C@@]2(C)C=CC(=O)C=C12
growth inhibition [1]: 2.35% | growth inhibition [2]: 1.24% | growth inhibition [3]: 3.42% | growth inhibition [4]: 2.01% | growth inhibition [5]: 0.458% | growth inhibition [6]: -1.58% | growth inhibition [7]: -0.552% | growth inhibition [8]: -2.53% | growth inhibition [9]: -2.19% | growth inhibition [10]: 0.875%

CN1[C@@H]2C[C@@H](OC(=O)[C@H](CO)c3ccccc3)C[C@H]1[C@@H]1O[C@@H]12
growth inhibition [1]: -4.79% | growth inhibition [2]: -2% | growth inhibition [3]: -0.341% | growth inhibition [4]: -2.82% | growth inhibition [5]: -2.31% | growth inhibition [6]: -3.37% | growth inhibition [7]: 23.8% | growth inhibition [8]: -3.93% | growth inhibition [9]: -9.6% | growth inhibition [10]: 0.487%

CN(C)C1C(=O)C(C(N)=O)=C(O)C2(O)C(=O)C3=C(O)c4c(O)cccc4C(C)(O)C3CC12 (stereo not given)
growth inhibition [1]: -1.53% | growth inhibition [2]: -2.75% | growth inhibition [3]: 0.404% | growth inhibition [4]: -0.553% | growth inhibition [5]: 1.88% | growth inhibition [6]: -0.661% | growth inhibition [7]: -1.6% | growth inhibition [8]: 2.83% | growth inhibition [9]: -2.69% | growth inhibition [10]: -1.63%

O=C(O)c1nn(Cc2ccc(Cl)cc2Cl)c2ccccc12
growth inhibition [1]: 1.18% | growth inhibition [2]: 2.18% | growth inhibition [3]: 1.47% | growth inhibition [4]: -0.0993% | growth inhibition [5]: 1.2% | growth inhibition [6]: -0.667% | growth inhibition [7]: 30.5% | growth inhibition [8]: 3.06% | growth inhibition [9]: -3.75% | growth inhibition [10]: -0.117%

Cn1c(CCCC(=O)O)nc2cc(N(CCCl)CCCl)ccc21
growth inhibition [1]: 3.01% | growth inhibition [2]: 2.76% | growth inhibition [3]: 2.34% | growth inhibition [4]: 11.2% | growth inhibition [5]: 4.99% | growth inhibition [6]: 3.4% | growth inhibition [7]: 48.6% | growth inhibition [8]: -0.00689% | growth inhibition [9]: 1.43% | growth inhibition [10]: -0.487%

COc1ccc(OC)c(C(O)C(C)N)c1 (stereo not given)
growth inhibition [1]: 0.864% | growth inhibition [2]: 2.94% | growth inhibition [3]: -0.264% | growth inhibition [4]: 0.24% | growth inhibition [5]: 3.05% | growth inhibition [6]: 1.53% | growth inhibition [7]: 1.54% | growth inhibition [8]: 0.0544% | growth inhibition [9]: 3.12% | growth inhibition [10]: -0.103%

N[C@@H]1C[C@H]1c1ccccc1.N[C@H]1C[C@@H]1c1ccccc1
growth inhibition [1]: 1.4% | growth inhibition [2]: 3.63% | growth inhibition [3]: 2.09% | growth inhibition [4]: -0.549% | growth inhibition [5]: 5.28% | growth inhibition [6]: 2.4% | growth inhibition [7]: 3.66% | growth inhibition [8]: 1.14% | growth inhibition [9]: 3.88% | growth inhibition [10]: 0.0986%

CCC(COC(=O)c1cc(OC)c(OC)c(OC)c1)(c1ccccc1)N(C)C (stereo not given)
growth inhibition [1]: 7.04% | growth inhibition [2]: -5.85% | growth inhibition [3]: 26.9% | growth inhibition [4]: 2.8% | growth inhibition [5]: 7.48% | growth inhibition [6]: 5.32% | growth inhibition [7]: 52.1% | growth inhibition [8]: 23.2% | growth inhibition [9]: -0.409% | growth inhibition [10]: -13.6%

O=C(O[C@H]1C[C@H]2CC[C@@H](C1)[N+]21CCCC1)C(O)(c1ccccc1)c1ccccc1
growth inhibition [1]: -4.33% | growth inhibition [2]: -1.91% | growth inhibition [3]: -0.848% | growth inhibition [4]: -3.62% | growth inhibition [5]: -4.77% | growth inhibition [6]: -4.81% | growth inhibition [7]: 20.6% | growth inhibition [8]: -1.98% | growth inhibition [9]: -6.45% | growth inhibition [10]: -0.149%

CC[C@@H](C(N)=O)N1CCCC1=O
growth inhibition [1]: 1.34% | growth inhibition [2]: -1.57% | growth inhibition [3]: 0.427% | growth inhibition [4]: -0.877% | growth inhibition [5]: -1.17% | growth inhibition [6]: -3.23% | growth inhibition [7]: -0.905% | growth inhibition [8]: -1.25% | growth inhibition [9]: -0.784% | growth inhibition [10]: 0.999%

O=P1(N(CCCl)CCCl)NCCCO1 (stereo not given)
growth inhibition [1]: -1.28% | growth inhibition [2]: -0.973% | growth inhibition [3]: -2.34% | growth inhibition [4]: -0.609% | growth inhibition [5]: -1.32% | growth inhibition [6]: -0.517% | growth inhibition [7]: -1.67% | growth inhibition [8]: -2.17% | growth inhibition [9]: -1.97% | growth inhibition [10]: -0.0596%

CCC1=C[C@H]2CN3CCc4c([nH]c5ccccc45)[C@](C(=O)OC)(C2)[C@H]13
growth inhibition [1]: -4.07% | growth inhibition [2]: -1.56% | growth inhibition [3]: -1.78% | growth inhibition [4]: -1.01% | growth inhibition [5]: -1.76% | growth inhibition [6]: -3.94% | growth inhibition [7]: -4.27% | growth inhibition [8]: 2.26% | growth inhibition [9]: -1.41% | growth inhibition [10]: -2.44%
